From PubChem
FEN1 inhibitor = qHTS Assay for the Inhibitors of Human Flap endonuclease 1 (FEN1); Recombinant FEN1 flap cleavage, fluorescence, 15 min; AID 588795, 2011; P39748; actives 0.35% (n = 390,000); Potency, µM (doses to about 114 µM), inactives show at the highest dose activity change, negative = inhibition, actives largely listed as inhibitors; note: potency is the fitted concentration of half-maximal effect; % is set by controls: 0 for no effect and ±100 for the full control effect; nearly all actives have a fitted effect of over 65% in size
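FEN1 at 10 nM, compound pretreatment for 15 min (room temperature), 50 nM final substrate to initiate; endpoint reads at 0 and 15 min; DMSO-only plates used as vehicle background.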
PI5P4K alpha inh = qHTS for Inhibitors of phosphatidylinositol 5-phosphate 4-kinase (PI5P4K). PI5P4Kalpha enzyme, ADP-Glo luminescence, 60 min; stronger effect = lower value. max response, %. actives 1.2% (n = 330,000); active = max response of -50% or lower; inconclusive = between -30% and -50%; inactive = -30% or higher; note: value at the top dose of about 77 µM; % is set by controls: 0 for no effect and ±100 for the full control effect
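Quantitative HTS of the MLSMR library against PI5P4Kalpha with substrate. ATP added last at 5 microM final; room temperature, 60 minutes. Remaining ATP depleted, ADP converted and read as luminescence.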
Pol beta inh = qHTS Assay for Inhibitors of DNA Polymerase Beta | actives 1.3% (n = 340,000) | Pol beta primer extension/strand displacement, fluorescence kinetic | P06746 | Potency, µM (highest dose often 114 µM), for inactives: at the highest dose activity change, negative = inhibition, usual class: inhibitors; note: potency is the fitted concentration of half-maximal effect; % is set by controls: 0 for no effect and ±100 for the full control effect
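Enzyme-only controls used 10 nM Pol beta; buffer lacking enzyme served as negative control. Compound preincubated 15 min, then 50 nM substrate added; 0 and 10 min reads at room temperature.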
POLI inh = qHTS for Inhibitors of Polymerase Iota; Potency, µM (highest dose often 115 µM), for the others: at the top dose activity, negative = inhibition, hits mostly inhibitors; Pol iota fluorescent replication assay, 10 min; DNA polymerase iota (Homo sapiens), Q9UNA4; actives 1% (n = 390,000); note: potency is the fitted concentration of half-maximal effect
Target sequence (Q9UNA4 whole entry, looked up): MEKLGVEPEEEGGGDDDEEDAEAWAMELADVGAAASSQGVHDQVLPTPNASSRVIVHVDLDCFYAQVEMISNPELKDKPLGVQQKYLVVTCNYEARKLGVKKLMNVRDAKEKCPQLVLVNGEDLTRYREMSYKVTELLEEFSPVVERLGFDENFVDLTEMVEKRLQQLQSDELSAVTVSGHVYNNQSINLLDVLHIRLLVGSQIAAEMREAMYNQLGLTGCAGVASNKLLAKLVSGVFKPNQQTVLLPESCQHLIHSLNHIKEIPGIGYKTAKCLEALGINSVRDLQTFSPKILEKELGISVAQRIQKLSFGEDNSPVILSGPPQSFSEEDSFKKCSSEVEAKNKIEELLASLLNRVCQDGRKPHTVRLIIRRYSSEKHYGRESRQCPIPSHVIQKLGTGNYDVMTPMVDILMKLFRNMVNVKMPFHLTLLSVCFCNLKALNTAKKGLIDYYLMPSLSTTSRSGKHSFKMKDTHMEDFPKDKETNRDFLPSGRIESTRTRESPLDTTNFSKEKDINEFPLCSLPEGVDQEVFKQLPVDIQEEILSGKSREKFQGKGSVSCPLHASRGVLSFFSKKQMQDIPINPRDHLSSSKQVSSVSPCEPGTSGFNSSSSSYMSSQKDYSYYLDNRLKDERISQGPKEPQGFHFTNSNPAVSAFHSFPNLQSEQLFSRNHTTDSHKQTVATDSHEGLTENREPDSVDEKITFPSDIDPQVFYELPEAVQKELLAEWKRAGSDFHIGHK
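Fluorescent replication assay read twice, at 0 min and 10 min after adding 50 nM (final) substrate. Enzyme (10 nM) and compounds were first incubated 15 min at room temperature; enzyme-free buffer wells were negative controls.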
POLH inh = qHTS for Inhibitors of Polymerase Eta; DNA polymerase eta (Homo sapiens), Q9Y253; recombinant Pol eta, fluorescent DNA replication assay; Potency, µM (top dose mostly 114 µM), for inactives: at the highest dose activity change, negative = inhibition, most hits filed as inhibitors; actives 1.2% (n = 390,000); AID 588591, 2011; note: potency is the fitted concentration of half-maximal effect; % is set by controls: 0 for no effect and ±100 for the full control effect
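Pol eta at 10 nM preincubated with compounds 15 min at room temperature; reaction started with fluorescent substrate (50 nM final) and read kinetically at 0 and 10 min.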
POLK inh = qHTS for Inhibitors of Polymerase Kappa; DNA polymerase kappa (Homo sapiens), Q9UBT6; purified Pol kappa, fluorescent DNA synthesis assay, 10 min; Potency, µM (titrated, usually from 107 µM), inactives show top-dose activity, negative = inhibition, usual class: inhibitors; actives 0.53% (n = 400,000); AID 588579, 2011; note: potency is the fitted concentration of half-maximal effect; % is set by controls: 0 for no effect and ±100 for the full control effect
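Kinetic fluorescence screen: compound preincubated 15 min RT with 10 nM enzyme; 50 nM substrate (final) initiates; reads at 0/10 min.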
Active calls of the source: *; ? = inconclusive; . = not tested or not shown; ! = not active in a repeat; [ ] = remark or other dose. Most compounds without a hit are left out; they make up all but 2.8% or so of the library. Unless noted, calls come from the whole dose curve; as a rule, active = well fitted curve in the direction sought with a large enough effect; inconclusive = small, poorly fitted or top-dose-only effect, or another doubt; inactive = no such curve, though single readings can be large; an effect the other way counts as inactive or inconclusive.

SMILES | FEN1 inhibitor | PI5P4K alpha inh | Pol beta inh | POLI inh | POLH inh | POLK inh
Cc1ccc2[nH]c(=O)c(CN(CCCO)Cc3nnnn3Cc3ccco3)cc2c1 | -7% | . | . | 79µM* | . | ?
COc1cccc(C(C)(O)c2nc(-c3cccc4cccnc34)cs2)c1 (centres undefined) | . | 10 | . | . | . | .
COc1ccc(CNC(=O)COC(=O)c2cc(-c3ccco3)nc3ccccc23)cc1 | . | . | 7.1µM* | . | . | .
Cc1nc(-c2ccc(S(=O)(=O)NCc3ccc(OC(C)C)cc3)cc2)co1 | -2% | . | 3% | -3% | -7% | -5%[60.1 µM]
COCc1cc(C)n(CC(=O)Nc2cc(C)cc(C)c2)c(=O)c1C#N | -10% | -2 | 38% | -12% | -1% | 2%
CN(C)/C=C/C1=C([N+](=O)[O-])C(c2cccc([N+](=O)[O-])c2)NC(=O)N1 (centres undefined) | -1% | -83* | -13% | ? | ? | -40%
O=C(O)COc1ccccc1/C=N/NC(=O)COc1ccc(-c2ccccc2)cc1 | ? | -2 | ? | -7% | 50µM* | -1%
COC(=O)c1ccc(CC(=O)c2c(C)cc(O)cc2O)o1 | ? | -22 | ? | ? | ? | 25µM*
CCC(=O)OCCNc1cc(Sc2nc3ccccc3[nH]2)c2nonc2c1[N+](=O)[O-] | -23% | -56* | -16% | ? | ? | -23%
C=C(C)C(=O)Nc1cccc(C2=NOC3(C2)C[C@@H](C(N)=O)N(C(=O)c2ccc(Cl)cc2)C3)c1 (some centres undefined) | ? | ? | 8.9µM* | 35µM* | 4.5µM* | 35µM*
COc1ccc(-n2c(O)c(/C=N/NS(=O)(=O)c3ccc(C)cc3)c3ccccc3c2=O)cc1OC | -33% | -14 | ? | 40µM* | -16% | -18%
COc1cc(Cl)c(C)cc1Nc1nc2ccccc2c2nnc(C)n12 | 7% | . | 12% | 31% | -14% | 9%
Fc1ccc(/C=C/c2ccc3ccccc3n2)cc1 | -7% | . | . | -4% | . | ?
O=C(NCCc1c[nH]c2ccccc12)c1ccc2nc[nH]c2c1 | 5% | ? | . | ? | 50µM* | -22%
c1nc(SSc2ncnc3nc[nH]c23)c2[nH]cnc2n1 | 1% | -80* | . | ? | -11% | -5%
COc1ccc(NC(=O)C2(C)Cc3c(-c4ccc(N(C)C)cc4)ccnc3O2)cn1 (centres undefined) | . | 6 | . | . | . | .
CC(=O)Nc1cccc(NC(=O)Nc2cccc(Cl)c2C)c1 | -17% | -2 | 45µM* | 10% | -9% | -23%
OC[C@@H]1OC(O)[C@@H](O)[C@H](O)[C@@H]1O (some centres undefined) | . | . | . | . | . | 5%[60.1 µM]
Cc1cc(C(=O)CSc2nc3ccc(Cl)cc3[nH]2)c(C)n1Cc1ccco1 | 2% | -29 | . | 22µM* | -1% | ?
COC(=O)c1ccc(CSc2ccccc2NC(=S)Nc2cccc(SC)c2)o1 | . | -22 | . | . | -22% | .
CCOC(=O)C1Cc2cc3c(cc2C1=O)CC(C(=O)OCC)C3=O (centres undefined) | . | . | 1% | . | . | .
Cc1cc(O)c(C=O)c2c1C(=O)Oc1c(COC(=O)/C=C/C(=O)O)c(O)c(C(=O)O)c(C)c1O2 | . | . | . | . | . | 3.5µM*
CCN(CC)CCNC(=O)c1[nH]c2ccccc2c1Sc1ccc(Cl)cc1 | 5% | . | -2% | 14% | -27% | -11%
CCOc1ccc(Nc2n[nH]c(=S)s2)cc1 | -4% | -76* | 12%[57.1 µM] | 4% | -8% | -9%
COc1ccc(C(=O)NCC(=O)N/N=C/c2cccc(OC(=O)c3ccco3)c2)cc1OC | -1% | 0 | 3% | 51% | -17% | 13%
SMILES | FEN1 inhibitor | PI5P4K alpha inh | Pol beta inh | POLI inh | POLH inh | POLK inh
O=C(CCSCc1ccccc1F)N1CCN(c2ccc(F)cc2)CC1 | -1% | . | 17% | 22% | -5% | -5%[60.1 µM]
CCCN1C(=O)/C(=C/C=C2\N(CC)c3ccccc3C2(C)C)SC1=S | ? | 4 | 7% | 36% | 56µM* | -5%
COC(=O)c1ccc(CN2C(=O)c3ccccc3C2=O)cc1 | 4% | 1 | 18% | 153% | -21% | -6%
O=C(Nc1cc(Cl)cc(Cl)c1)c1coc(=O)c(Br)c1 | ? | -23 | 28µM* | 28µM* | ? | 79µM*
Cn1cccc1CC(=O)N/N=C\c1ccccc1 | 5% | -16 | 0% | ? | 2% | -6%
C/C(=C\c1ccc(C(=O)O)cc1)c1ccc2c(c1)C(C)(C)CCC2(C)C | -16% | 32 | ? | 32µM*! | ? | ?
O=c1cc(-c2ccc(F)cc2)[nH][nH]1 | 4% | -1 | 2% | 1.8µM* | -19% | -1%
O=CN1CCN(C(=O)Cc2ccc(Cl)cc2)CC1 | . | 2 | . | . | -1% | .
